Results on nine compounds are retold here after PubChem BioAssay (NCATS).

Inconclusive results are not listed. Activity calls are given as the source filed them. Unless noted, calls come from the whole dose curve; as a rule, active = well fitted curve in the direction sought with a large enough effect; inconclusive = small, poorly fitted or top-dose-only effect, or another doubt; inactive = no such curve, though single readings can be large; an effect the other way counts as inactive or inconclusive.

Assay [1] deals with Cytochrome P450 2C19 (Homo sapiens) (UniProt P33261). The assay is described as follows: qHTS for inhibitors of CYP2C19 against the NCATS DSHEA and TCM libraries (AID 1919974).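 Note: luminescence from luciferin released by CYP2C19 oxidation of a pro-luciferin substrate; % is set by controls: 0 for no effect and ±100 for the full control effect.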 Put shortly:
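Read-out is luminescence after P450-Glo detection (30 min, RT). Before that: 15 min compound–enzyme preincubation, then 30-45 min reaction with 1x NADPH regeneration solution, substrate concentration isoform-specific.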

The nature of assay [2]: KB-8-5-11 P-gp reporter qHTS against the NCATS DSHEA and TCM libraries (AID 1919977). Note: 0% is about no effect. The gist of the method: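 P-gp-overexpressing KB-8-5-11 cells were screened in colchicine-free medium at 500 cells/well, as a titration series. Cells were exposed for 72 h at 37C. Viability was read by CellTiter-Glo luminescence after 30 min at room temperature.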
Assay [3] in a line: Dual reporter qHTS for agonist of Pregnane X Receptor (hPXR) against the NCATS DSHEA and TCM libraries: Fluorescence readout (AID 1920058). Note: 0% is about no effect. The gist of the method: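 HepG2 hPXR-Luc, 2000 cells/well, 5 h attach; cpds ~24 h, 37 °C/5% CO2; CellTiter-Fluor 1 h; fluor. Ex/Em 405/540 nm = viability.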
On the technique in general: qHTS replaces the single test concentration by a dilution series.

Assay [4] addresses Nuclear receptor subfamily 1 group I member 2 (Homo sapiens) (UniProt O75469). The assay is described as follows: Dual reporter qHTS for agonist of Pregnane X Receptor (hPXR) against the NCATS DSHEA and TCM libraries: Luminescence readout (AID 1920059). Note: 0% is about no effect. The gist of the method: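 hPXR-LucHepG2 cells in phenol red-free DMEM with 5% charcoal-stripped FBS, 2000 cells/well, attached 5 h, then exposed 24 h at 37C to compounds; rifampicin as positive agonist control (2.8 nM–92 uM). Luciferase luminescence read.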

Assay [5] in a line: Cell Proliferation Assay against the TMD8 Cell Line (AID 651645).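 Note: cells exposed to compound for 48 h before reading.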 Particulars: TMD8 DLBCL cell line proliferation/viability; at 46.1 µM (top of the series). Put shortly: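 TMD8 cells, 500/well in RPMI with 5% FBS, dosed immediately and grown 48 h at 37 C, 5% CO2. CellTiter-Glo luminescence normalised to DMSO 100% and 9.2 uM bortezomib (final) 0%.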
Assay [6] can be described thus: Cell Proliferation Assay against the HBL1 Cell Line (AID 651646).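 Note: cells exposed to compound for 48 h before reading.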 To be noted: HBL1 DLBCL cells; at 46.1 µM (top of the series). The gist of the method: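 500 log-phase HBL1 cells per well in phenol red-free RPMI with 5% FBS were treated with compounds for 48 h at 37 °C, 5% CO2. Viability was read by CellTiter-Glo luminescence, normalized to DMSO (100%) and 9.2 uM bortezomib final (0%).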

The nature of assay [7]: Cell Proliferation Assay against the TMD8 Cell Line (Caspase readout at 8 hrs) (AID 651713). Note: potency is the fitted concentration of half-maximal effect. Particulars: TMD8 lymphoma cells, caspase activation luminescence. The gist of the method: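 Seed log-phase TMD8 cells, add compound by pin tool, incubate 8 h at 37C under 5% CO2, equilibrate to room temperature, add Caspase-Glo, wait 15 min, read luminescence; percent activity uses DMSO and 9.2 uM bortezomib controls.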

Assay [8] concerns the target Tyrosine-protein kinase Yes (Homo sapiens) (UniProt P07947). Put plainly: qHTS for small molecule inhibitors of Yes1 kinase: Primary Screen (AID 686947).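 Note: plate controls were DMSO with enzyme for no effect and no-enzyme DMSO wells for full effect; nearly all actives have a fitted effect of over 60% in size.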 The gist of the method: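 Yes1 (4 nM) preincubated 20 min with compound, then 60 min room-temperature reaction with 0.1 mM ATP and 0.3 mg/mL poly(E4Y) in pH 7.5 Tris, 10 mM MgCl2. ADP measured by ADP-Glo luminescence, normalised to enzyme/no-enzyme controls.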

Assay [9] in a line: qHTS for small molecule inhibitors of Yes1 kinase: Counter Assay (AID 686950).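 Note: no kinase present so only ADP-Glo detection of a fixed ADP amount is tested; luminescence from ADP-Glo reporting ADP in a fixed ATP and ADP mixture; 0% = DMSO wells with ATP plus ADP and -100% = ATP-only wells without ADP.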 The gist of the method: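 Enzyme-free ADP-Glo interference check: compounds were preincubated 20 min in buffer, then an ATP/ADP mix (0.08 mM ATP, 0.02 mM ADP final) was added for 60 min at room temperature before two-step ADP-Glo luminescence detection.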
Assay [10] can be described thus: qHTS Assay for Identifying Gametocytocidal Compounds (AID 743244). Note: potency is the fitted concentration of half-maximal effect. Particulars: P. falciparum 3D7 stage III-V gametocytes, alamarBlue, 72 h. Put shortly:
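Using 20,000 stage III–V 3D7 gametocytes per well, compounds were incubated 72 h under 37 °C/5% CO2. Viability was then assessed by 24 h alamarBlue reduction, measured fluorometrically at 525/598 nm.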

Assay [11] deals with Calcium and integrin-binding protein 1 (Homo sapiens) (UniProt Q99828). The assay is described as follows: Confirmatory qHTS for Identification of Calcium Integrin Binding Protein 1 (CIB1) Competitor (AID 1508617). Note: potency is the fitted concentration of half-maximal effect; nearly all actives have a fitted effect of over 65% in size. To be noted: CIB1 binding competition assay, biochemical qHTS. The gist of the method: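 Fluorescence polarization competition: CIB1-GST (1 uM final) in 5 mM HEPES pH 7.4, 125 mM NaCl, 5 mM CaCl2, 0.01% Tween20 preincubated 15 min RT with compound (up to 114 uM), then FITC-alphaIIb peptide (100 nM) added, 15 min RT.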
Calcium and integrin-binding protein 1 (Homo sapiens), sequence (Q99828 whole entry, looked up): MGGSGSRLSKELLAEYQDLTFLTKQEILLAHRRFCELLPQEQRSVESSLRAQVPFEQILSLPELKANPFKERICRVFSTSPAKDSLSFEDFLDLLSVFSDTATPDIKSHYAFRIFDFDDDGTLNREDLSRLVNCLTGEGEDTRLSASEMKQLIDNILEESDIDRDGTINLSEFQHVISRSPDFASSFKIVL

Assay [12] is described as follows: Confirmatory qHTS for activators (rescue) of SARS-CoV-2 Cytopathic Effect (CPE) (AID 1508606; calls by dose curve; note: potency is the fitted concentration of half-maximal effect; nearly all actives have a fitted effect of over 70% in size).
The nature of assay [13]: qHTS Assay for Identification of Small Molecule Agonists for Hypoxia Response Element Signaling Pathway (AID 914; active = well fitted activation curve with a large enough effect in the signal ratio, with a control signal flat, not every such curve was filed as active; the % refers to the signal ratio; note: % of control where 0% means no effect). To be noted: ME-180 (cervical carcinoma) HRE-bla reporter, beta-lactamase ratio, CoCl2, 17 h; activation: stronger effect = higher value. The gist of the method: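 AC50 values come from titration-series %Activity, taken as the 460/530nm ratio of CCF4 fluorescence (excitation 405nm). CellSensor HRE-bla ME-180 cells were treated 17 hours at 37 C with compound plus an EC50 level of CoCl2.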

Assay [14] addresses Pyruvate kinase PKM (Homo sapiens) (UniProt P14618). Put plainly: qHTS Assay for Inhibitors of Human Muscle Pyruvate Kinase (AID 958). To be noted: purified human PKM enzyme activity. Put shortly: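 Luminescence from a luciferase ATP-detection/stop reagent reported PKM2 activity. Reactions contained 0.1 nM purified human enzyme, 0.5 mM PEP, 0.1 mM ADP and 7 mM MgCl2 at pH 7.2, run 1 h at RT.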

Assay [15] addresses Pyruvate kinase (Leishmania mexicana) (UniProt Q27686). The assay is described as follows: qHTS Validation Assay for Activators of Leishmania Mexicana Pyruvate Kinase (AID 959). The gist of the method:
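Purified LmPYK (E451W mutant, 0.2 nM) was incubated 1 h at room temperature with 0.5 mM PEP and 0.1 mM ADP in 50 mM imidazole pH 7.2, 50 mM KCl, 7 mM MgCl2; ATP formed was read by PKLight luminescence, normalized to DMSO wells.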

A further assay deals with CP203. Put plainly: qHTS profiling for inhibitors of Plasmodium falciparum proliferation (AID 504749).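 Note: 0% = DMSO vehicle and full inhibition = artemisinin control; nearly all actives have a fitted effect of over 60% in size.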 To be noted: P. falciparum in erythrocytes, SYBR Green DNA, 72 h; series mostly up to 28.7 µM. The gist of the method:
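Parasite proliferation within erythrocytes, 72 h exposure. Endpoint: SYBR Green I fluorescence after overnight lysis at room temperature. Controls: 0.29 uM artemisinin, DMSO.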

In assay [16] the target is DNA dC->dU-editing enzyme APOBEC-3G (Homo sapiens) (UniProt Q9HC16). The assay is described as follows: qHTS for inhibitors of Vif-A3G interactions: Validation (AID 588379). Note: 0% is about no effect. Put shortly:
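HeLa cells stably expressing Vif and A3G-eYFP, 700 cells/well, incubated overnight at 37 deg C, then exposed to compound overnight at 37 deg C. Inhibition of Vif-mediated degradation read as increased yellow fluorescence (Ex 488/Em 500-530) by laser-scanning cytometry.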

Assay [17] in a line: qHTS Assay for Identification of Small Molecule Antagonists for NFkB Signaling Pathway (AID 895; active = well fitted inhibition curve with a large enough effect in the signal ratio, with a control signal flat, not every such curve was filed as active; the % refers to the signal ratio; note: % is set by controls: 0 for no effect and ±100 for the full control effect). The gist of the method: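 NFkB-bla ME-180 cervical carcinoma cells with beta-lactamase reporter under NFkB response element; compounds added, then TNF alpha at 10 pM final (EC50), 5 h at 37 C. LiveBLAzer substrate 2 h, room temperature; emission 460/530 nm at 405 nm excitation.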

Assay [18] has as its target Cytochrome P450 2C9 (Homo sapiens) (UniProt P11712). Put plainly: qHTS Assay for Inhibitors and Substrates of Cytochrome P450 2C9 (AID 883). Note: potency is the fitted concentration of half-maximal effect; nearly all actives have a fitted effect of over 60% in size. Put shortly: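 Human CYP2C9 (10nM) hydroxylated Luciferin-H (100uM, at its KM) to luciferin in 25mM KPO4. Compound was preincubated 10 min at 37C, then NADPH regeneration started a 60 min reaction at 37C. Luminescence was read after detection reagent, normalized to 57uM sulphaphenazole.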

The target of assay [19] is D(1A) dopamine receptor (Homo sapiens) (UniProt P21728). Put plainly: HTS Assay for Allosteric Agonists of the Human D1 Dopamine Receptor: Primary Screen for Potentiators (AID 488982). Note: 0% is about no effect. Put shortly: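 Tetracycline-induced HEK293 T-REx cells force-coupled to calcium signalling were incubated overnight at 30 C and dye-loaded at room temperature. Calcium flux over 180 s after compound addition flagged agonists; a further 180 s read after EC20 dopamine flagged potentiators.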
D(1A) dopamine receptor (Homo sapiens), sequence (P21728 whole entry, looked up): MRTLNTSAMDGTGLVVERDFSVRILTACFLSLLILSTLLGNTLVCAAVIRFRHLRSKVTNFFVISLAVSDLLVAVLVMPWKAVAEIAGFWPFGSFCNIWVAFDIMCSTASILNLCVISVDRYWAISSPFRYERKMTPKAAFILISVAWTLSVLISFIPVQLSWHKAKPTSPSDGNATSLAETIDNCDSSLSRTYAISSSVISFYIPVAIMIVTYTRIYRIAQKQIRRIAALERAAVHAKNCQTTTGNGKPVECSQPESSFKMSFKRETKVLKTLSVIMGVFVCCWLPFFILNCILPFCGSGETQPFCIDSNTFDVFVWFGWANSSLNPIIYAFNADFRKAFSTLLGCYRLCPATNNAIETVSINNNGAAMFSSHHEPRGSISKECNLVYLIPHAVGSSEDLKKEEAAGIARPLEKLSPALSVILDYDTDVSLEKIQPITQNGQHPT

Tyrosine-protein kinase Yes (Homo sapiens), sequence (P07947 whole entry, looked up): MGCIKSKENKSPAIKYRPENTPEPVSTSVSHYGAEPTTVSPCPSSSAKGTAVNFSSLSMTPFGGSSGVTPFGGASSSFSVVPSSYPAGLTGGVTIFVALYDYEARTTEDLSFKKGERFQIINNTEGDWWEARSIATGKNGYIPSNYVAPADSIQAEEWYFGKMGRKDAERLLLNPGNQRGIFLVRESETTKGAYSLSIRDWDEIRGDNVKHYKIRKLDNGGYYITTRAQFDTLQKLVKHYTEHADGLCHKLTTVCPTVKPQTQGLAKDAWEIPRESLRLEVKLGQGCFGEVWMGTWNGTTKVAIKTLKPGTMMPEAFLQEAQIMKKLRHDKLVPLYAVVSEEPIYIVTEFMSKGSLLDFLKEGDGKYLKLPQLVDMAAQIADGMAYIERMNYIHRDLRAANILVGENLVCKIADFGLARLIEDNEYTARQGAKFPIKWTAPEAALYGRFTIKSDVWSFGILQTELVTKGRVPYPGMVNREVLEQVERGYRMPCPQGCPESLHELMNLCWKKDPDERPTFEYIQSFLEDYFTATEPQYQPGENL
Pyruvate kinase (Leishmania mexicana), sequence (Q27686 2-499 E452W): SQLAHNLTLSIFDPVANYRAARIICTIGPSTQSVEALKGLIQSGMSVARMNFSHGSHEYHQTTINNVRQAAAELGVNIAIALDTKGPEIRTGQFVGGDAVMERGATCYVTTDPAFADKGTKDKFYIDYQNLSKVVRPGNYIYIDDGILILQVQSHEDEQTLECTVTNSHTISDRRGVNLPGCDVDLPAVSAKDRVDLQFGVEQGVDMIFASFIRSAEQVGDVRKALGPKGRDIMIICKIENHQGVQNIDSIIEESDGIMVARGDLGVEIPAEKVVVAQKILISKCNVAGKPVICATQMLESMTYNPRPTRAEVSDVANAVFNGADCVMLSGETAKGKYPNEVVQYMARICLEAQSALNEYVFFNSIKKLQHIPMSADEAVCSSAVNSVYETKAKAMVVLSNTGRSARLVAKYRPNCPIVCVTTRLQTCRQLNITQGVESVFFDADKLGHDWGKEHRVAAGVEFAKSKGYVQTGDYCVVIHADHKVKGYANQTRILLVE
Cytochrome P450 2C9 (Homo sapiens), sequence (P11712 whole entry, looked up): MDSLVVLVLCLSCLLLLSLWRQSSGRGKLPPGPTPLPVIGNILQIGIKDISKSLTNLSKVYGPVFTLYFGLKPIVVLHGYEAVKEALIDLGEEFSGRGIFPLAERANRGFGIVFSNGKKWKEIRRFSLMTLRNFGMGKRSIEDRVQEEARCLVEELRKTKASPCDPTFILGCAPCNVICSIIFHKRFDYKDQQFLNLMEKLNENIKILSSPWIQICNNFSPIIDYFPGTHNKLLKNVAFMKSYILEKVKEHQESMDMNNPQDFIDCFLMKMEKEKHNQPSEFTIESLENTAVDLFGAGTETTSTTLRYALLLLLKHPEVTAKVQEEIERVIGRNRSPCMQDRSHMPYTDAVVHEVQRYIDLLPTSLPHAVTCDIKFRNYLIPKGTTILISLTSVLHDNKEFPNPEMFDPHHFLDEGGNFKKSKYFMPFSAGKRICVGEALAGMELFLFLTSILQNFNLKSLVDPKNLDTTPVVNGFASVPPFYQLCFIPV
Pyruvate kinase PKM (Homo sapiens), sequence (P14618 whole entry, looked up): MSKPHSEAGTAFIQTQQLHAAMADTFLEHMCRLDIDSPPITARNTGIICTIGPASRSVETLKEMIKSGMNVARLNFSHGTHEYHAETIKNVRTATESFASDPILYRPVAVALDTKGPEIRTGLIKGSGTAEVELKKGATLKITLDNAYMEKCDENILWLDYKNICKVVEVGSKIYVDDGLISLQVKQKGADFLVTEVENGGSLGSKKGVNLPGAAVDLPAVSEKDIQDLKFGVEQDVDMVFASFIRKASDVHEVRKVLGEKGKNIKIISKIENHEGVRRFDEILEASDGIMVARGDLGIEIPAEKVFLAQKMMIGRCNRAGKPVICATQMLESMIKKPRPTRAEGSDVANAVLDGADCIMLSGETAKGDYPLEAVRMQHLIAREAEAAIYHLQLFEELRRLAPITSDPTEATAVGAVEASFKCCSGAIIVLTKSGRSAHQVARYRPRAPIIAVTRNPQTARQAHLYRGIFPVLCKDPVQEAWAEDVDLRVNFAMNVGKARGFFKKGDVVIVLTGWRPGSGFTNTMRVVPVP
DNA dC->dU-editing enzyme APOBEC-3G (Homo sapiens), sequence (Q9HC16 whole entry, looked up): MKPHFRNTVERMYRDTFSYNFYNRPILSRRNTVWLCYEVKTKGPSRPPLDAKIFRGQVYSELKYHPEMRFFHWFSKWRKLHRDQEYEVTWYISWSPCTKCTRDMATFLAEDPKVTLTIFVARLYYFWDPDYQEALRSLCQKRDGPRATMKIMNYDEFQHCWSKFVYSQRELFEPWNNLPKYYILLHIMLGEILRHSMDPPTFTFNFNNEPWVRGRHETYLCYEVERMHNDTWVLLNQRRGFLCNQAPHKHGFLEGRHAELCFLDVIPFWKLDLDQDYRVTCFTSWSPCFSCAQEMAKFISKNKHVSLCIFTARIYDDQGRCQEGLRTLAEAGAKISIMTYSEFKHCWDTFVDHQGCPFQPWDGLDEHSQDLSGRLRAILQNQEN
Cytochrome P450 2C19 (Homo sapiens), sequence (P33261 whole entry, looked up, canonical isoform): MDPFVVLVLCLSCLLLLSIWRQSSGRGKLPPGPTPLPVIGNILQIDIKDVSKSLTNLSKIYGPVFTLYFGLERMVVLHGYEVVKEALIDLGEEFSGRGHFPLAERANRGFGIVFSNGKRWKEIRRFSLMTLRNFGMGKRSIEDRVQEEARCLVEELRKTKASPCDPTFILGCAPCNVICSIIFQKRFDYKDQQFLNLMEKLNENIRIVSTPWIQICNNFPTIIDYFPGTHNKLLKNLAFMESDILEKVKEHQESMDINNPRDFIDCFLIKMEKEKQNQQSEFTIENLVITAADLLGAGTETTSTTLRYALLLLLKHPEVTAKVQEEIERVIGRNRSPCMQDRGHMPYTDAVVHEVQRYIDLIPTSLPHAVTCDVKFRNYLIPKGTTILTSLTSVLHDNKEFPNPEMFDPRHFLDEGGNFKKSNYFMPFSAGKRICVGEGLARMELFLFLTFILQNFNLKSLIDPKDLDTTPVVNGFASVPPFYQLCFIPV
Nuclear receptor subfamily 1 group I member 2 (Homo sapiens), sequence (O75469 whole entry, looked up): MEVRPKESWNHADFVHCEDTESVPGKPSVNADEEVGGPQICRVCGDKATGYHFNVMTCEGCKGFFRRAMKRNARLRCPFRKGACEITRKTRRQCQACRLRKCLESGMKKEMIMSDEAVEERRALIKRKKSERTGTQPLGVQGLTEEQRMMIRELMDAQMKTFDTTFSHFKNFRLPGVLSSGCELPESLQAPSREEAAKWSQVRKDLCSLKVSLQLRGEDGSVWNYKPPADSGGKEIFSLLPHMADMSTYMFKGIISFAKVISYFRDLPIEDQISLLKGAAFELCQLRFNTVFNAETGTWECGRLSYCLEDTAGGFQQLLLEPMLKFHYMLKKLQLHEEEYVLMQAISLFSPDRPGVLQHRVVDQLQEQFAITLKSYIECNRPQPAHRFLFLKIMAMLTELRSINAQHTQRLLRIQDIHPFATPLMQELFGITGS

Turning to `N#CC(O[C@@H]1O[C@H](CO[C@@H]2O[C@H](CO)[C@@H](O)[C@H](O)[C@H]2O)[C@@H](O)[C@H](O)[C@H]1O)c1ccccc1` (stereo not given in full), the Potency result in assay [1], in assay [2] and in assay [4] was “inactive” throughout. In addition, the call in assay [3] was inactive.

Turning to `COC(=O)[C@]12CCC(C)(C)C[C@H]1[C@H]1C(=O)C=C3[C@@]4(C)C=C(C#N)C(=O)C(C)(C)[C@@H]4CC[C@@]3(C)[C@]1(C)CC2`, in [5], the viability (% of control) was 0.135%. For the same compound, the viability, percent of control in assay [6] worked out at 1.52%. For the same compound, the Potency is 0.662 µM (active) in assay [7], 5.01 µM (active) in assay [10] and 10 µM (active) in assay [11]. The compound was classed as inactive in [8] and in assay [9].

`CCCCCCC(C)(C)c1cc(O)c2c(c1)OC(C)(C)C1CC=C(CO)C[C@H]21` (stereo not given in full): the Potency in [12] was 10 µM (active).

Turning to `NNCc1cccc(O)c1`, the activation in [13] was 15.1% (inactive). Moreover, the Potency in assay [14] was 15.8 µM (active). Further, the outcome in assay [15] was inactive.

For `CC(C)(O)C1C2OC(=O)C1[C@]1(O)C[C@H]3O[C@]34C(=O)O[C@H]2[C@]14C` (stereo not given in full) (tested in a mixture with another compound), the Potency entry in the assay with CP203 was “inactive”.

`CC[C@@H](CO)NC(=O)[C@H]1C=C2c3cccc4c3c(cn4C)C[C@H]2N(C)C1`: in assay [16], the compound was classed as inactive.

As for `CCCN(CCC)C(=O)Cc1c(-c2ccc(Cl)cc2)nc2c(Cl)cc(Cl)cn12`, in assay [17], the Potency result was “inactive”.

Turning to `COc1cc(C=C(C#N)C#N)cc(O)c1O`, the Potency in [18] was 2.51 µM (active).

On to `CC12CCC3C(CCC4=C(O)C(=O)CCC43C)C1CCC2=O` (stereo not given), for which the result in assay [19] was inactive.
